Reference: PubChem BioAssay AID1903 (Southern Research Specialized Biocontainment Screening …, 2009)
Values joined by “and” are separate entries in the source; they are usually repeats but may differ in a detail not shown here. Equal values may be shown once. Among all 310,000 compounds or so, about 1,200 (0.39%) were called active. No rule for the calls is given here. These entries were drawn from the full list. Measured potencies and affinities stand elsewhere.

molecular target: Large T antigen (Simian virus 40) (UniProt P03070); assay: SV40 large T antigen inhibitors, biochemical (AID 1903); conditions: SV40 large T antigen ATPase/helicase inhibition assay; at 20 µM; stronger effect = higher value
Sequence (P03070 whole entry, looked up): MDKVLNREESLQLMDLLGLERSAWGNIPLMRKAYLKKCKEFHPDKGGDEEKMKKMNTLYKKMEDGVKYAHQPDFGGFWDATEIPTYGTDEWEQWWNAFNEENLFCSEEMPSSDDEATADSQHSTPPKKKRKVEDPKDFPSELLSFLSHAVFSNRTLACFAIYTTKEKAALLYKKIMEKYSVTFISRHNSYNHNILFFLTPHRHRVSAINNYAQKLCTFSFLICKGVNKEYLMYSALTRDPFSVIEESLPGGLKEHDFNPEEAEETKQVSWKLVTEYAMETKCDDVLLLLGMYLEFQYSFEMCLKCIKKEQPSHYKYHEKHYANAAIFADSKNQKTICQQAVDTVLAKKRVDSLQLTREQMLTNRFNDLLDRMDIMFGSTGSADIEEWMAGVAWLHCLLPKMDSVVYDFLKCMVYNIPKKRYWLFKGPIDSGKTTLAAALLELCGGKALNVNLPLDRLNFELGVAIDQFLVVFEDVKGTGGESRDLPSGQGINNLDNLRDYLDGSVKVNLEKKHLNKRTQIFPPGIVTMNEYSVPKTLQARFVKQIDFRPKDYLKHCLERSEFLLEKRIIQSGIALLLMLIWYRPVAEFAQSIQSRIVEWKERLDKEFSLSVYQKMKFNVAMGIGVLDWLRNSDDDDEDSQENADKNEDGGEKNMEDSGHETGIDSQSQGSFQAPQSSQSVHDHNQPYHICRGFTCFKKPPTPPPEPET

inhibition, inactive:
COc1ccc(NC(=O)CN(C)Cc2c(F)cccc2Cl)cc1S(=O)(=O)N1CCCCC1 4.49%, CN1C(=O)SC(Nc2ccccc2)C1=O (stereo not drawn) 5.64%, CN1C(=O)SC(Nc2ccc(F)cc2)C1=O (stereo not drawn) 20.7%, CCN(CC)S(=O)(=O)c1cccc(-c2cn3cc(C)ccc3n2)c1 8.06%, O=C(NCCC1CCCCN1S(=O)(=O)c1ccccc1)C(=O)NCc1ccncc1 (stereo not drawn) 4.13%, COc1ccc(-c2cc(C(F)(F)F)nc(N3CCN(C)CC3)n2)cc1 1.63%, CC(=O)Nc1ccc(NC(=O)CSc2nc3ccccc3o2)cc1 5.88%, C/C(=N/NC(=O)CSc1nc2ccccc2n1C)c1ccco1 -1.06%, C/C(=N\NC(=O)CSc1nc2ccccc2o1)c1cccc(O)c1 14.6%, C/C(=N/NC(=O)CSc1nc2ccccc2n1C)c1ccncc1 1.08%, O=C(NC1CCCCC1)C1CCCN1S(=O)(=O)c1ccc(Cl)cc1 (stereo not drawn) -4.64%, O=C(C1CC1)N1CCN(C(c2ccccc2)c2ccccc2)CC1 20.8%, COc1ccc(NC(=S)N2CCC(NC(=O)c3cccc(C)c3)CC2)cc1 19.3%, FC(F)(F)Oc1ccc(Nc2nc3ccccc3o2)cc1 17%, CS(=O)(=O)c1ccccc1C(=O)Nc1cccc(-c2nc3ccccc3o2)c1 6.81%, CCNC(=S)N/N=C/c1ccc(-c2ccccc2)o1 9.76%, CC(C)Cn1c(=O)c2ccccc2c2ccccc2c1=O 13.4%, O=C(NNC(=O)c1ccccc1-n1cccc1)c1ccc(Cl)cc1 6.79%, CCOc1cc(NS(=O)(=O)c2ccc(NC(C)=O)cc2)c(OCC)cc1NC(=O)C(C)C 9.09%, CCOc1cc(NC(=S)NC)c(OCC)cc1NC(=O)c1cccs1 9.37%, CCCCNC(=O)CNC(=O)c1nn(-c2ccc(OC)cc2OC)c(=O)c2ccccc12 4.78%, CN(c1ccccc1)c1ccc(/C=N/N2CCOCC2)cc1 32.7%, CN(C)c1ccc(/C=N/O)cc1 37.8%, CCN(Cc1ccccc1)c1ccc(/C=N/N2CCOCC2)cc1 32.1%, CCN(CC)c1ccc(/C=N\NC(N)=O)cc1 24.1%, COc1cc(OC)cc(C(=O)Nc2ccc(NC(=O)c3ccco3)c(C)c2)c1 20%, CCOC(=O)c1cccc(NC(=O)CN2CCN(c3ccc(OC)cc3)CC2)c1 38.2%, C=CCC1(CC=C)CCCN1C(=O)CC1C(=O)NCCN1Cc1ccc(OC)c(OC)c1 (stereo not drawn) 10.2%, O=C(NC1CCC(O)CC1)c1cccc2cccnc12 (stereo not drawn) 3.23%, O=C(NNC(=S)NC(=O)c1ccccc1[N+](=O)[O-])c1ccccc1O 31.4%, O=C(OCC1OC(n2ccc(=O)[nH]c2=O)C(O)C1OC(=O)c1ccccc1)c1ccccc1 (stereo not drawn) 11.7%, COC1OC(COC(=O)c2ccccc2)C(OC(=O)c2ccccc2)C1OC(=O)c1ccccc1 (stereo not drawn) 3.67%, Cc1cn(C2OC(COC(=O)c3ccccc3)C(OC(=O)c3ccccc3)C2OC(=O)c2ccccc2)c(=O)[nH]c1=O (stereo not drawn) 4.67%, O=C(OCC1OC(n2ncc(=O)[nH]c2=O)C(OC(=O)c2ccccc2)C1OC(=O)c1ccccc1)c1ccccc1 (stereo not drawn) 6.13%, CC(CCc1ccc(O)cc1)NC1C2CC3CC(C2)CC1C3 (stereo not drawn) 2.61%, Cc1ccc(NC(=O)c2cc3ccccc3cc2O)cc1 0.83%, CCOC(=O)c1nn(-c2ccc3ccccc3c2)cc1O 27.5%, CN(C)c1ccc(/C=N/NC(N)=S)cc1[N+](=O)[O-] 3.04%, Cc1ccc(/C=C2\NC(=S)NC2=O)cc1[N+](=O)[O-] 10.5%, CC(C)OP(=O)(OC(C)C)C(C)NC(=O)Cc1ccccc1 (stereo not drawn) 8.79%, Brc1ccc(-c2cn3ccccc3n2)cc1 9.2%, Cc1ccn2cc(-c3ccc(Br)cc3)nc2c1 8.41%, CC(=O)Nc1cccc(-c2cn3ccc(C)cc3n2)c1 11.2%, Fc1ccc(-c2cn3ccccc3n2)cc1 0.64%, Cc1noc(C)c1C(=O)Nc1c(F)cc(F)cc1Br 0.97%, COc1cc(/C=C/C(=O)OCC(=O)NCc2ccco2)ccc1OC(F)F 8.29%, COc1ccc(CSc2nnc(-c3ccncc3)n2C)cc1F 3.25%, CNS(=O)(=O)c1cccc2cccnc12 -1.68%, O=S(=O)(Nc1ccc(Br)cc1)c1cccc2cccnc12 11.5%, O=S(=O)(Nc1ccc(Cl)cc1)c1cccc2cccnc12 7.28%, NS(=O)(=O)c1cccc2cccnc12 10.6% and 4.71%, COc1cccc2c1O/C(=N\O)C(C(=O)Nc1ccc(C)cc1)C2 (stereo not drawn) 8.2%, S=C(c1ccc(Br)cc1)N1CCCC1 6.77%, COc1ccc(/C=N/NC(=O)c2ccoc2C)cc1OC 6.94%, COc1cc(/C=N/NC(=O)c2ccc3c(c2)OCO3)ccc1O -30%, COc1cc(/C=N/NC(=O)c2ccc3c(c2)OCCO3)c(Br)c(Br)c1O 29.5%, COc1cccc(/C=N/NC(=O)c2ccoc2C)c1O 9.61%, CCn1c(C)nc2cc(C(=O)N/N=C/c3cccc(OC)c3O)ccc21 6.05%, COc1cc(/C=N/NC(=O)c2ccoc2C)ccc1O 18%, CCn1c(C)nc2cc(C(=O)N/N=C/c3ccc(OC)cc3)ccc21 29.8%, CCOc1ccc(/C=N/NC(=O)c2ccoc2C)cc1OC -2.86%, CCCCN(C)CCN1C(=O)C2C(C(=O)Nc3ccc(OC)cc3)C3C=CC2(O3)C1C(=O)NC1CCCCC1 (stereo not drawn) 1.82%, Cc1cccc(NC(=O)CSc2ccc3nnc(-c4cccnc4)n3n2)c1 6.51%, COC(=O)c1ccc(S(=O)(=O)NNC(=O)COc2ccc(C)cc2)cc1 6.42%, Cc1c(Nc2cc(N3CCCCCC3)c3nonc3c2[N+](=O)[O-])c(=O)n(-c2ccccc2)n1C 3.53%, CC1=C(C(=O)Nc2ccccc2)C(c2ccc(O)cc2)N2C(=O)CSC2=N1 (stereo not drawn) 3.32%, Cc1nn(-c2ccccc2)c(C)c1C(=O)OCC(=O)N1CC(=O)Nc2ccccc21 10.3%, Cc1ccc2c(C)c(C(=O)N(Cc3ccc(F)cc3)C3CCS(=O)(=O)C3)oc2c1 (stereo not drawn) 7.21%, O=C1CCCN1CCCNc1ncccc1[N+](=O)[O-] 1.65%, CCC(C)(O)c1[nH]c2ccc(C(=O)OC)cc2c1C (stereo not drawn) 2.01%, CCCCC(CC)C1OCC(C[N+]2(C)CCOCC2)O1 (stereo not drawn) 19.1%, COc1ccc(/C=N/NC(=O)c2ccc(C)nc2)cc1O 33.4%, Cc1occc1C(=O)N/N=C/c1ccc(N(C)C)cc1 21.7%, COc1ccc(/C=N/NC(=O)c2cccnc2)cc1O 23.7%, Cc1occc1C(=O)N/N=C/C=C/c1ccccc1 24.7%, CCN(CC)CC(=O)c1c(N)n(Cc2ccccc2)c(=O)n(C)c1=O 6.97%, Cc1ccc(OCCNCC(O)COc2ccccc2)cc1 (stereo not drawn) 6.77%, CC(=O)/C=C(\C)Nc1ccccc1O 21.1%, CC(=O)Nc1cc(-c2ccccc2)ccc1O 26.7%, CC(=O)c1ccc(N2C(=NC(=O)C3CCCCC3)SC3CS(=O)(=O)CC32)cc1 (stereo not drawn) 14.9%, Cc1cc(C(=O)CN2C(=O)NC(Cc3c[nH]c4ccccc34)C2=O)c(C)n1C (stereo not drawn) -1.66%, Cc1cs/c(=N\N=C\c2ccccc2)n1Cc1ccco1 2.6%, CC(C)=N/N=c1\scc(C)n1Cc1ccco1 9.97%, Nc1ccc(N)c(C(=O)O)c1 12.3%, O=C(O)c1ccccc1O 13.6%, O=C(O)c1cccc(O)c1O 13%, Nc1ccc(C(=O)O)c(O)c1 2.41% and 26.8% and 24.4%, O=C(OCc1nnc(-c2ccccc2)o1)C1CC(=O)N(c2ccccc2)C1 (stereo not drawn) 4.63%, COc1ccc(CCNCC(=O)Nc2ccccc2C(F)(F)F)cc1 4.81%, CCCCc1nnc(NC(=O)C2CCN(c3ncnc4sc(C)c(C)c34)CC2)s1 6.43%, Cc1ccc(-n2nc3c(=O)n(CC(=O)NCc4ccccc4Cl)nc(C)c3c2C)cc1 10.3%, CCOC(=O)C1=C(O)/C(=C\c2cc(C)n(-c3ccccc3F)c2C)N=C1C 5.39%, O=C(NCc1cccs1)C1CCCN1C(=O)Nc1ccc(F)cc1 (stereo not drawn) 12.8%, O=C(c1ccc(S(=O)(=O)Nc2ccccc2)cc1)N1CCCC(C(F)(F)F)C1 (stereo not drawn) 11.1%, CCNC(=O)O/N=C(\C)c1sc(-c2ccc(Cl)cc2)nc1C 1.49%, COc1cc(/C=C2/SC(=S)N(c3c(C)n(C)n(-c4ccccc4)c3=O)C2=O)ccc1O 27%, CN=C1S/C(=C\c2ccc(OCC(=O)OC)c(OC)c2)C(=O)N1C 3.67%, CCOc1cc(/C=C2/NC(=O)N(CC(=O)Nc3cccc(C)c3)C2=O)ccc1O 12.6%, CN=C1S/C(=C\c2ccc(O)c(Br)c2)C(=O)N1C 28.8%, COc1cc(/C=C2\CCC/C(=C\c3ccc(O)c(OC)c3)C2=O)ccc1O 9.57%, CCOc1cccc(/C=C2\NC(=S)N(c3ccccc3)C2=O)c1O 18.7%, COc1cc(/C=C2/C(=O)CNC2=O)ccc1O 37.6%, CCOc1cc(/C=C2/NC(=O)N(CC(=O)OC)C2=O)ccc1OC 31.1%
